Screening data: PubChem BioAssay, National Center for Advancing Translational Sciences (NCATS)
Only a selection was taken, and hits are over-represented in it overall.
Cycloheximide cs = affects cycloheximide protein synthesis inhibition readout, counter-screen; 300,000 tested, 12% active; cell reporter, cycloheximide protein synthesis inhibition counterscreen; max response, %; in the data active means max response mostly above about 13%, no sharp cut-off; inactive means mostly below about 14%; further: read at 38.3 µM for the half of the compounds with a filed dose
AmpC no deterg = inhibitors of E. coli AmpC beta-lactamase without detergent | P00811 | AmpC nitrocefin hydrolysis, absorbance 480 nm, 0.0001% Triton | Potency, µM (top dose mostly 57.1 µM), actives largely listed as inhibitors | 330,000 tested, 0.52% active | AID 485341; further: nearly all actives have a fitted effect of over 20% in size
Target sequence (P00811 whole entry, looked up): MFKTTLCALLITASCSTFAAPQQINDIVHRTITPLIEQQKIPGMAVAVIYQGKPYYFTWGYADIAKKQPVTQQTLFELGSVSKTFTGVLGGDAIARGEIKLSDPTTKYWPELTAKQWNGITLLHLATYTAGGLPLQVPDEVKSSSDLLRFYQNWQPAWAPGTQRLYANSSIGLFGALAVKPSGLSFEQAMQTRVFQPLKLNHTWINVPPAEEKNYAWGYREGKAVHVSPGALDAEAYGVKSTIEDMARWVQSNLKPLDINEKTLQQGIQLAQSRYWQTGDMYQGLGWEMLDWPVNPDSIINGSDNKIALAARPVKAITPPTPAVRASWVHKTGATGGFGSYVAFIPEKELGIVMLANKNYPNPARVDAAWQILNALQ
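AmpC (5.3 nM in the dispensed reagent) in 20 mM phosphate pH 7.0 with 0.01% (detergent screen) or 0.0001% Triton X-100 was preincubated with compounds for 15 min at room temperature. Nitrocefin was then added from an 800 uM solution, and hydrolysis was followed at 480 nm.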
Shiga toxin inh = Shiga toxin inhibition. 290,000 tested, 9.2% active. AID 2315. inhibition, % at 38.7 µM. Vero cells, Shiga toxin protein synthesis inhibition reporter; in the data active means inhibition mostly above about 28%, no sharp cut-off; inactive means mostly below about 43%
AMA1-RON2 inh = inhibitors of Plasmodium falciparum AMA1-RON2 interaction | 360,000 tested, 0.2% active | AID 720542 | AlphaScreen AMA1-biotinylated RON2 peptide binding | Potency, µM (doses to about 58.2 µM), usual class: inhibitors; further: nearly all actives have a fitted effect of over 45% in size
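AMA1 (3D7) with his tag at 25 nM final met compounds first, then biotinylated RON2 peptide at 25 nM; detection used donor plus acceptor beads, 10 µg/mL apiece, read by AlphaScreen after 30 min at room temperature.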
AmpC inh detg = AmpC beta-lactamase inhibition with detergent present; P00811; AmpC hydrolysis of nitrocefin, absorbance 480 nm, 0.01% Triton; Potency, µM (series often up to 114 µM), actives largely listed as inhibitors; 370,000 tested, 0.041% active; further: nearly all actives have a fitted effect of over 25% in size
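20 mM phosphate pH 7.0 + 0.01% (detergent screen) or 0.0001% Triton X-100; 5.3 nM AmpC reagent; cpd preinc 15 min RT; nitrocefin (800 uM stock) to start; A480 q20 s × 4 min; Activity was normalised to no-enzyme and no-compound control wells.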
SARS PLP yeast = blocks SARS-CoV papain-like protease in a yeast assay. S. cerevisiae expressing SARS-CoV PLpro, growth rescue. Potency, µM (top dose mostly 32.9 µM), most hits filed as activators. 330,000 tested, 0.19% active; calls by dose curve; further: nearly all actives have a fitted effect of over 55% in size
Of the large screens only hits and unclear results are named; the others gave an inactive call. Unless noted, the call rests on the fitted dose curve; in most records, active means well fitted curve in the direction sought with a large enough effect; inconclusive means small, poorly fitted or top-dose-only effect, or another doubt; inactive means no such curve, though single readings can be large; an effect the other way counts as inactive or inconclusive.

CN(C(=O)c1ccccc1)c1nc2ccccc2s1	Cycloheximide cs 46.0, Shiga toxin inh 73.8, AmpC inh detg inconclusive
O=C(NC(=S)NCCO)c1cn(-c2ccccc2)nc1-c1ccccc1	Shiga toxin inh 49.1
Cn1c(-c2ccccc2)cnc1NCc1ccc(F)cc1	Cycloheximide cs 24.1
Nc1cc(Cl)ccc1Oc1ccc2ccccc2c1	Cycloheximide cs 34.1, Shiga toxin inh 40.5
CC(=O)c1c(C)[nH]c(C(=O)NC2CCCCC2)c1C	Cycloheximide cs 16, AmpC inh detg inconclusive
COc1ccccc1NC(=O)CCCC(=O)OC(C)C(=O)c1ccccc1 (centres undefined)	none
Fc1ccc(-c2csc(-c3ccccn3)n2)cc1F	Cycloheximide cs 46, Shiga toxin inh 175
C=CCn1c(=NC(=O)c2ccco2)sc2cc(C(=O)OCC)ccc21	none
O=C(COC(=O)c1cc([N+](=O)[O-])ccc1Cl)NCCc1ccccc1	none (no result: Cycloheximide cs, Shiga toxin inh)
OCc1csc(=Nc2ccccc2)n1-c1ccccc1	none
CCC(Sc1nc(C)cc(=O)[nH]1)C(=O)Nc1nc2c(s1)CCCC2 (centres undefined)	Cycloheximide cs 14.9, Shiga toxin inh 42.0
CCCCc1c(-c2ccccc2OC)ncn1CCc1cccc(F)c1	none (no result: Cycloheximide cs, AmpC no deterg, Shiga toxin inh, AmpC inh detg, SARS PLP yeast)
Cc1ccccc1OCc1nc2ccccc2c(=O)n1/N=C/c1cccc([N+](=O)[O-])c1	Cycloheximide cs 23, AmpC no deterg inconclusive, Shiga toxin inh active
O=S(=O)(c1cccc(-c2cn3cccnc3n2)c1)N1CCCCCC1	none
COc1ccc(NC(=O)C(C2CC2)n2c(=O)c(-c3cc4ccccc4[nH]3)nc3ccccc32)cc1 (centres undefined)	none (no result: Cycloheximide cs, AmpC no deterg, Shiga toxin inh, AmpC inh detg, SARS PLP yeast)
Cc1cc(N2CCCCC2)n2nc(C)c(-c3ccccc3)c2n1	AmpC inh detg inconclusive
COc1cc2nc(Nc3ccc(C)c(C)c3)nc(N)c2cc1OC	none
COc1ccc2nc(SCC(=O)NC(C)(C)C)[nH]c2c1	AmpC inh detg inconclusive
CC(=O)c1ccc(N2Cc3ccccc3C3(CCOCC3)C2=N)cc1	Cycloheximide cs 28
O=C(O)c1cccc(Cn2c(Cl)c(/C=N/NC(=O)c3ccccc3)sc2=O)c1	AmpC inh detg inconclusive
O=C(Cn1c(=O)sc2ccccc21)NCc1ccccn1	Cycloheximide cs 18, AmpC no deterg 45µM, Shiga toxin inh 54, AmpC inh detg inconclusive
COC(=O)CCC(=O)N1CCC(Oc2cccc(C(=O)NCc3ccccn3)c2)CC1	none (no result: Cycloheximide cs, AmpC no deterg, Shiga toxin inh, AmpC inh detg, SARS PLP yeast)
O=C1c2ccccc2C(=O)N1CCCOc1ccccc1	Cycloheximide cs 39, Shiga toxin inh 90
CCOc1ccccc1NC(=O)/C(C#N)=C/c1c(C)nn(-c2ccc(F)cc2)c1Cl	Cycloheximide cs 47, Shiga toxin inh 85
O=C(NCCO)c1ccc2nc(-c3ccco3)c(-c3ccco3)nc2c1	AMA1-RON2 inh inconclusive
COc1cc(NC(=O)c2cccc([N+](=O)[O-])c2)ccc1NC(=O)c1cc2ccccc2o1	none
Cc1cccc(Nc2nnc(SCC3CCCCO3)s2)c1 (centres undefined)	Cycloheximide cs 36, Shiga toxin inh 49, AmpC inh detg inconclusive
O=C(NCCCO)c1nc2ccccc2s1	none
COC(=O)c1ccc2nccnc2c1	none
Cc1ccc2c(COC(=O)c3n[nH]c4ccccc34)cc(=O)oc2c1	Cycloheximide cs 31.6, Shiga toxin inh 78.3, SARS PLP yeast inconclusive
CC(=O)Nc1cc(Cl)c(N=Cc2ccc(O)cc2O)cc1Cl	AmpC inh detg inconclusive
CCCc1cnc(N2CCN(S(C)(=O)=O)CC2)nc1	Cycloheximide cs 23.2
O=NN(C(=O)NC1CCC(C(=O)O)CC1)C1CCC(C(=O)O)CC1 (centres undefined)	none (no result: Cycloheximide cs, AmpC no deterg, Shiga toxin inh, AmpC inh detg, SARS PLP yeast)
S=C(Nc1ccccc1Cl)N1CCN(Cc2ccccc2)CC1	AmpC inh detg inconclusive
O=C(OCCN1C(=O)c2ccccc2C1=O)c1ccccc1	Cycloheximide cs 24
CCCc1nc2sc3c(N4CCC(C)CC4)ncnc3c2c2c1CCCC2	none (no result: Cycloheximide cs, AmpC no deterg, Shiga toxin inh, AMA1-RON2 inh, SARS PLP yeast)
O=C(CSc1nc2ccccc2[nH]1)c1ccco1	Cycloheximide cs 28, Shiga toxin inh 106
COc1ccc(NC(=O)CN2C(=O)NC3(CCCC3)C2=O)cc1	none
COc1ccc(C=C(C#N)c2ccc(OC)cc2)cc1	none (no result: Cycloheximide cs, AmpC no deterg, Shiga toxin inh, AmpC inh detg, SARS PLP yeast)
CCOC(=O)c1sc(=NC(=O)c2ccccc2Br)n(C)c1C	Cycloheximide cs 29.7, Shiga toxin inh 86.8
O=[N+]([O-])c1cccc(C2=NC(c3ccccc3)CO2)c1 (centres undefined)	Cycloheximide cs 23, Shiga toxin inh 81, AmpC inh detg inconclusive
O=C1CSCC(=O)N1Cc1ccc(Cl)cc1Cl	none
CCOc1ccc(C(=O)Nc2nnc(C3=COCCO3)o2)cc1	Cycloheximide cs 8.4
CCOC(=O)c1c(C)[nH]c(C(=O)Nc2ccc(C)c(Cl)c2)c1C	Cycloheximide cs 35, Shiga toxin inh 103 (no result: AMA1-RON2 inh)
COc1ccc2[nH]c3c(=O)n4c(nc3c2c1)SCCC4	Cycloheximide cs 25.1
CC(=O)c1c(C)[nH]c(C(=O)Nc2cc(F)ccc2C)c1C	AmpC inh detg inconclusive
O=C(c1coc2ccc(O)cc12)C1CC1	Cycloheximide cs 24.6, Shiga toxin inh 58.2
CCc1nnc(NC(=O)C2COc3ccccc3O2)s1 (centres undefined)	Cycloheximide cs 36
O=C(NCc1cccnc1)/C(=N\O)c1ccccc1	AmpC inh detg inconclusive
COCCN(C(=O)C1CCC1)c1c(N)n(CC(C)C)c(=O)[nH]c1=O	none (no result: Cycloheximide cs, Shiga toxin inh)
CN1CCN(c2nc3c(c(=O)[nH]c(=O)n3C)n2CCCSc2ncccn2)CC1	none
COCC(=O)NC1(c2nnnn2CCOC(=O)Nc2ccc(Cl)cc2)CCCCC1	none
CCN(Cc1ccccc1)C(=O)CN1C(=O)c2ccccc2S1(=O)=O	none (no result: Cycloheximide cs, Shiga toxin inh)
CCOC(=O)Cc1csc(NC(=O)COC(=O)/C=C/c2ccc(OC)cc2)n1	none (no result: Cycloheximide cs, Shiga toxin inh, AmpC inh detg)
C=CCn1c(SCC(=O)c2cccs2)nc2sc(CC)cc2c1=O	none
Cc1ccc(-n2ncc(C(=O)NCc3ccccc3C)c2-n2cccc2)cc1	none (no result: Cycloheximide cs, AmpC no deterg, Shiga toxin inh, AMA1-RON2 inh, SARS PLP yeast)
CCCCCSc1cc(OC)c(CCN(C)C)cc1OC	Cycloheximide cs 19.5
O=C(O)c1ccccc1Oc1ccc(Oc2ccccc2)cc1	Cycloheximide cs 7.5
Nc1nnc(CCc2ccccc2)s1	none
O=[N+]([O-])c1ccccc1/C=N/NC1=NCCCCC1	Cycloheximide cs 77, Shiga toxin inh 43
Cc1cccc2sc(NC(=O)c3cccc(S(=O)(=O)N4CCc5ccccc54)c3)nc12	none
O=C(COc1ccc(Cl)cc1Cl)Nc1ccccc1NS(=O)(=O)c1cccs1	Cycloheximide cs 47, Shiga toxin inh 94
COc1ccccc1C/C(N)=N/OC(=O)c1cccc([N+](=O)[O-])c1	none
c1ccc(-c2nccc(-c3ccco3)n2)nc1	Shiga toxin inh 42
CC(C)(C)C(=O)Nc1ccc2nc(SCc3ccccc3)sc2c1	none (no result: Cycloheximide cs, AmpC no deterg, Shiga toxin inh, AMA1-RON2 inh, SARS PLP yeast)
